Bioassay records: PubChem, National Center for Advancing Translational Sciences (NCATS)
KDM5B inh = Primary screen for KDM5B Histone Demethylases FDH-coupled qHTS | actives 2.6% (n = 220,000) | KDM5B demethylase, FDH-coupled NADH fluorescence (FDH is formaldehyde dehydrogenase) | Potency, µM (titrated, usually from 57.7 µM), hits mostly inhibitors | AID 1347165, 2019 | Lysine-specific demethylase 5B (Homo sapiens), Q9UGL1; active = well fitted inhibition curve with a large enough effect; note: 0% is about no effect; nearly all actives have a fitted effect of over 70% in size
Target sequence (Q9UGL1 whole entry, looked up): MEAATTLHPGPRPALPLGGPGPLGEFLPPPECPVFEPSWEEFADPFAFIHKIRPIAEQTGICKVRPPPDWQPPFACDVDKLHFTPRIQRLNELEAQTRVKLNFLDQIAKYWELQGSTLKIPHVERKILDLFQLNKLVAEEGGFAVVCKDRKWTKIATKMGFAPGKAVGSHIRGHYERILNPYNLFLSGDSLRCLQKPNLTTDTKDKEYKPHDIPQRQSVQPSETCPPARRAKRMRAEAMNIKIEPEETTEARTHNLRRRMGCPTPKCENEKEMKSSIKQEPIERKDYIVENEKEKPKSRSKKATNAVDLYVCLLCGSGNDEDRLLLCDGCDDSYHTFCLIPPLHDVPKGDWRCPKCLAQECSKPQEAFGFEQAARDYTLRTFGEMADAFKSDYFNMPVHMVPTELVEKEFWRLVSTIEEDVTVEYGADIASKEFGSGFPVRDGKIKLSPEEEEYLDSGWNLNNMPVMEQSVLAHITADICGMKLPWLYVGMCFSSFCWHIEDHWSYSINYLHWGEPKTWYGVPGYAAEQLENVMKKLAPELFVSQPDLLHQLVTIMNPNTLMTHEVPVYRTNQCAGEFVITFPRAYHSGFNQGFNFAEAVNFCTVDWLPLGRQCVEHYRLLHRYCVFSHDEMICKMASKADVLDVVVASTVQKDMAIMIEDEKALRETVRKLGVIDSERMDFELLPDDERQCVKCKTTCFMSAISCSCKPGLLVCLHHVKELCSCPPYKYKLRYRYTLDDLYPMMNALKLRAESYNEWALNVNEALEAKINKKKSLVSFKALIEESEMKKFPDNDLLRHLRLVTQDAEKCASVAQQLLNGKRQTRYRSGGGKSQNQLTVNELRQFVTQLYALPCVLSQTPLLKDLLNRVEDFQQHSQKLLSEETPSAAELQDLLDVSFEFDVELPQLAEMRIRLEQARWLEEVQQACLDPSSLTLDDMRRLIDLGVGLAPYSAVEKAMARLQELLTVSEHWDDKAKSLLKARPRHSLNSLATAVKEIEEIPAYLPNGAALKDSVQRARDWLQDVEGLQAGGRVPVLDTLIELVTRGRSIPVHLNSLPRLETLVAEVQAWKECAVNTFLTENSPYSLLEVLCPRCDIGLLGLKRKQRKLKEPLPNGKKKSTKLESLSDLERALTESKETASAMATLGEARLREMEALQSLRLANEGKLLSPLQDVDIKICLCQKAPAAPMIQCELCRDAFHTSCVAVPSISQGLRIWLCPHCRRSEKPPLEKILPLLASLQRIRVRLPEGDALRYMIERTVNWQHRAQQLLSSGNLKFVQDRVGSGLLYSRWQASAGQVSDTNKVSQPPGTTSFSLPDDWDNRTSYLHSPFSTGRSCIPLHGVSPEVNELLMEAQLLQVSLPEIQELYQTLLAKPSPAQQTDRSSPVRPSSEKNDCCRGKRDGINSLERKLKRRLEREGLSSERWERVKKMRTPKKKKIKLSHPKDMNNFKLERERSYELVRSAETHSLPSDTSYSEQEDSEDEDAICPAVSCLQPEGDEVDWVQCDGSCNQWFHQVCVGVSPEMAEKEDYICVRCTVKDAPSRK
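Measured: NADH fluorescence change, 30 min, RT. System: KDM5BΔAP 200 nM final, H3K4me3 peptide, α-KG, Fe(II), ascorbate, NAD⁺ plus FDH, pH 7.5 HEPES. Compounds: titrated, 10 min pre-incubation with enzyme.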
Numbers without * were called inactive; i = inactive. Many of the other results were omitted from the sample, so hits are more common in it than they were. Potency is the fitted concentration of half-maximal effect.

SMILES	KDM5B inh
COc1ccc(-c2noc(Nc3ccc(OC)cc3OC)n2)cc1	i
CCN(CC)S(=O)(=O)c1ccc(=O)n(Cc2noc(C)n2)c1	i
Cc1ccc(NC(=O)c2ncoc2-c2cccc(Cl)c2)cc1F	i
CC(NC(=O)C1CCN(C(=O)C(C)(C)C)CC1)C1CC1 (stereo not given)	i
CC(C)Oc1ccc(C(=O)N2CCN(c3nc4sc5c(c4c(=O)n3C)CCCC5)CC2)cc1	i
CCCCCn1nc(C(=O)Nc2nc(-c3cc(OC)ccc3OC)cs2)c2ccccc2c1=O	i
CC(Cc1c[nH]c2ccccc12)C(=O)Nc1ccc(F)cc1 (stereo not given)	i
CCOc1ccc(C(=O)CCC(=O)N(CC#N)C2CC2)cc1	i
CCCS(=O)(=O)N[C@@H]1CN(Cc2ccncc2)C[C@H]1CN(C)C	i
Cc1ccc(Cn2c(C3CCN(C(=O)c4ccccc4)CC3)n[nH]c2=O)cc1	i
CN1CCN(C(=O)CC[C@H]2CNC(=O)[C@@H]3[C@@H](CCN3Cc3ncc[nH]3)N2C)CC1	i
Cc1noc(/C=C\c2ccc(S(=O)(=O)N3CCOCC3)cc2)c1NC(=O)C1CC1	i
CCCCN1CCN(c2nc(-c3ccccc3)nc3c2CCNC3)CC1=O	i
CC1CCc2c(sc3ncnc(N(C)CC(=O)N(C)C)c23)C1 (stereo not given)	i
O=C(CCc1nc2ccccc2s1)N[C@H](c1ccccn1)C1CC(O)C1 (stereo not given in full)	i
COc1ccc(-c2cc3c(=O)n(CCNC(=O)c4ccc(N(C)C)cc4)ccn3n2)cc1	25µM*
CC1CCC(N(C)C(=O)CCc2c[nH]c3ccccc23)CC1 (stereo not given)	i
O=C(NC1CC1)c1cccc(NC(=O)c2cccc3cccnc23)c1	i
Cc1nn2c(C(F)F)cc(-c3ccccc3)nc2c1Br	i
Cc1ccc(S(=O)(=O)N2CCN(CCS(=O)(=O)CCC(N)=O)CC2)cc1	i
Cc1cn2nc(C(=O)Nc3ccc4c(c3)OCCO4)cc2c(N2CCSCC2)n1	32µM*
Cc1cc(=O)n(CC(=O)Nc2ccc(C(F)(F)F)cc2)c(N2CCc3ccccc3C2)n1	i
COc1cccc(-c2cc(-c3ccccc3)nc3c(C)noc23)c1	32µM*
CC(C)c1ccc(S(=O)(=O)c2nnn3c2nc(N2CCCCC2)c2ccccc23)cc1	89µM*
CC(C)NC(=O)C(Cc1ccccc1)NC(=O)c1ccccc1 (stereo not given)	i
SMILES	KDM5B inh
Cc1ccc(CNC(=O)CCc2ncc(-c3c(F)cccc3F)o2)cc1F	i
O=CNN(C=O)c1ccccc1	i
C[C@@H](NC(=O)c1cccnc1)c1onc(-c2cccnc2)c1C(=O)O	i
Cc1cc(Cl)cc(C)c1OCC(=O)Nc1ccccc1N1CCCC1=O	i
C[S+](=O)([O-])Nc1cccc(Nc2cnc3ccc(-c4cccc(CO)c4)nn23)c1	i
COc1ccccc1C(=O)NCC(=O)OCCCOC(=O)CNC(=O)c1ccccc1OC	i
C[C@@H]1C(=O)O[C@H]2[C@H]1CC[C@@]1(C)Cc3sc(NC(=O)CCC(=O)O)nc3[C@@H](C)[C@H]21	i
N#Cc1ccc(CN2CCC(c3nc4ccc(F)cc4c(=O)[nH]3)CC2)cc1	i
COc1ccc(C(=O)Cn2c(=O)oc3cc(S(=O)(=O)N4CCOCC4)ccc32)cc1F	i
NS(=O)(=O)c1cccc(C(=O)O)c1	i
O=C(CSc1ccc2c(c1)OCCCO2)NC(=O)c1cccs1	i
O=S(=O)(Nc1ccc(Br)cc1F)c1ccccc1	i
CCc1noc(-c2ccn3c(CNC(=O)C(CC)c4ccccc4)nnc3c2)n1 (stereo not given)	i
C/C(=N/Nc1ccc(S(=O)(=O)Nc2ccccc2)cc1[N+](=O)[O-])c1ccccn1	i
CC(=O)Nc1ccc(C(=O)NC2CCN(c3cc(-c4ccccc4)[nH]n3)CC2)cc1	i
CCc1nc2nccc(-c3ccsc3)n2n1	25µM*
ClC(=C\c1ccccc1)/C=N/N1CCN(Cc2ccccc2)CC1	i
Cc1ccc(C(=O)N2CCC(N3C(=O)C4(CCCCC4)C3c3ccncc3)CC2)s1 (stereo not given)	i
CCCN1CCN(CCCNC(=O)CCn2nc(-c3ccccc3)ccc2=O)CC1	i
COc1ccc(CNC(=O)c2cc(Cl)ccc2NC(=O)C2=C(C)OCCS2)cc1	i
O=C(Nc1cccnc1)[C@H]1CN(Cc2ccccc2)C[C@H]1C(=O)O	i
OC1CC(c2cc(N3CCC(c4nnc5ccccn45)CC3)ncn2)C1 (stereo not given)	i
CCn1cc(C(=O)N2CCN(CC(=O)NCc3ccccc3)CC2)c2ccccc21	i
O=C(NCC1CCN(c2cc(-c3ccccc3)[nH]n2)CC1)c1ccc(=O)[nH]c1	i
O=C(c1nc(-c2ccsc2)c2ccccn12)N1CCN(c2ncccn2)CC1	25µM*
SMILES	KDM5B inh
COc1ccc(Nc2ccc3c(n2)CN(Cc2ccc(C(F)(F)F)cc2)C(=O)CO3)cn1	11µM*
Cc1nn(-c2ncccn2)c2c1C(c1cccc(OCC(C)C)c1)CC(=O)N2 (stereo not given)	i
CCC(C)[C@H](NC(=O)C1CCC(Cn2nnc3ccccc3c2=O)CC1)C(=O)O (stereo not given in full)	i
O=C(c1ccnc2[nH]ccc12)N1CCOCC1	126µM*
CSc1cccc(Nc2nc(N)c(C(=O)c3cccc(Br)c3)s2)c1	i
O=c1oc2ccccc2c(N2CCCC2)c1NS(=O)(=O)c1ccc(Cl)s1	i
O=C(c1cc(CN2CCOCC2)on1)N1CCc2c(nc3cc(-c4ccccc4)[nH]n3c2=O)C1	28µM*
O=C(Nc1ccc(Oc2ccccc2)cc1)N[C@H]1CO[C@H]2[C@@H]1OC[C@@H]2Nc1nccc(-c2ccc(-c3ccccc3)cc2)n1	i
COc1ccc(OCCN(C)C(=O)c2cc(C3CC3)nc3ccccc23)cc1	i
COc1ccc2[nH]c3c(c2c1)CCNC31CCN(C(=O)Cn2c(=O)oc3ccccc32)CC1	20µM*
CCN(CC)S(=O)(=O)c1ccc(S(=O)(=O)N2CCCC2c2cccn2C)cc1 (stereo not given)	i
CC(=O)c1ccc(NC(=O)N[C@H]2CO[C@H]3[C@@H]2OC[C@@H]3n2nnnc2Oc2cccc(N(C)C)c2)cc1	i
CSc1cccc(NC(=O)/C=C/c2cccs2)c1	i
c1cn(CCc2noc(C3CCCO3)n2)c(-c2nc3c(s2)CCCC3)n1 (stereo not given)	32µM*
O=C1CO[C@H]2CCN(Cc3ccccc3F)CC[C@@H]2N1CCN1CCCC1	i
C[C@@H]1C(=O)O[C@H]2[C@H]1CC[C@@]1(C)Cc3sc(Nc4ccccc4)nc3[C@@H](C)[C@H]21	i
OCc1nc2ccccc2n1CC(O)COc1cc(Cl)ccc1Cl (stereo not given)	i
O=C(CSc1ccc(N2CCC(C(=O)N3CCCCC3)CC2)nn1)Nc1ccc2c(c1)CCC2	i
CC(C)Nc1nnc(SCc2nc(-c3ccc(F)cc3)no2)s1	i
Cc1noc(C)c1-c1cc(-c2cnn(C)c2)cn2cncc12	40µM*
CCCCN(C)C(=O)Cn1ccn2nc(-c3ccccc3)c(CO)c2c1=O	i
CCC(CC)NC(=O)COC(=O)c1ccc2ccccc2n1	i
Cn1nc(Oc2nc(N3CCCCC3)nc(N3CCOCC3)n2)ccc1=O	i
O=C(NC1CCS(=O)(=O)C1)c1n[nH]c(=O)c2ccccc12 (stereo not given)	i
Cc1cc(C)c(C(=O)O)c(N2CCC3(CC2)C(C(=O)O)CC(=O)N3C)n1 (stereo not given)	i
CCC(Sc1nc2nccnc2c(=O)n1Cc1ccccc1)C(=O)Nc1cc(C)ccc1OC (stereo not given)	i
